Test [1] relates to Aerobactin synthetase IucA (Klebsiella pneumoniae). The experiment in a line: inhibition of K. pneumoniae IucA enzyme – biochemical, Tocris library, absorbance (AID 1345561; call rule not given here;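 further: 100% = enzyme without compound and 0% = no enzyme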). Particulars: purified IucA enzyme assay, absorbance (OD) read-out; stronger effect = lower value;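 tested at 8 µM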.
The nature of test [2]: viability loss with induced miR-34 in A549 – imaging, A549 dox-inducible miR-34, nuclei and caspase counts, primary screen (AID 1347080). The note with it: A549 miR-34 inducible, Hoechst nuclei count, 48 h.
Test [3] can be described thus: galactose survival enhancers in mitochondrial complex I cybrids – cell-based, galactose medium, ATP luminescence, primary screen (AID 1645843;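 active means z-score of at least 1.8 in each of two replicates, scored against plate mean and spread of sample wells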;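 further: positive z means more ATP and so rescue of galactose-driven cybrid death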). Particulars: complex I mutant cybrid cells, 72 h, stronger effect = higher value.
Setting [4] is: stronger effect = lower value, cell number ratio, induced over uninduced.
The mark [5] stands for this setting: measured here: relative caspase fold change +Dox/-Dox.
Setting [6] is: measured here: total cells with miR-34 induction, stronger effect = lower value.
[7] abbreviates: measured here: total cells without miR-34 induction.

Where “and” joins values, the source holds several entries; their conditions need not be identical. Equal values may be shown once. Calls of active or inactive are those of the source.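 How the source made its calls, unless noted: active means compounds whose cell count with miR-34 switched on is under 0.7 times the count with it off; inactive means the rest.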

This is an account of results in PubChem BioAssay.

What is called remaining activity is the signal under treatment as a percentage of the control signal.

With `Cc1c(NC(=O)N2CCOCC2)ccc2c1c1ccccc1n2C(C)C`, in test [1], the remaining activity was 122% (inactive). Besides, the fold change in test [2] (setting [4]) is 0.891 (inactive); in test [2] (setting [5]), 1.37. The cell count in test [2] (setting [6]) was 8260; in test [2] (setting [7]), 9270. Besides, the z-score in test [3] was 1.14 (inactive).
As to `N=C(CC(O)COc1ccccc1-c1ccccc1)N1CCCCC1` (centres undefined), the remaining activity in test [1] is 113% (inactive). Further, the fold change in test [2] (setting [4]) was 0.933 (inactive); in test [2] (setting [5]), 0.891. For the same compound, the cell count in test [2] (setting [6]) worked out at 6170; in test [2] (setting [7]), 6610. Besides, the z-score in test [3] was -0.28 (inactive).
Consider `NC(=NC1C2CC3CC(C2)CC1C3)Nc1ccc(I)cc1` (centres undefined), for which, in test [1], the remaining activity was 126% (inactive). The fold change in test [2] (setting [4]) is 1.12 (inactive); in test [2] (setting [5]), 0.649. Moreover, the cell count in test [2] (setting [6]) turned out to be 2830; in test [2] (setting [7]) it was 2540. In addition, the z-score in test [3] was -0.39 (inactive).
On to `CCCCCCCCCCCCCCCC(=O)C(F)(F)F`, for which the remaining activity in test [1] is 108% (inactive). Further, the fold change in test [2] (setting [4]) is 1.01 (inactive) and 0.961 (inactive); in test [2] (setting [5]), 0.782 and 1.06. Moreover, the cell count was 5680 and 8900 in test [2] (setting [6]); 5630 and 9260 in test [2] (setting [7]). The z-score in test [3] is -0.105 (inactive).
On to `N#CC(Cc1ccc(O)cc1)c1ccc(O)cc1` (centres undefined), for which the remaining activity in test [1] is 90.6% (inactive). The fold change in test [2] (setting [4]) is 0.917 (inactive) and 0.865 (inactive); in test [2] (setting [5]), 0.401 and 1.73. In addition, the cell count in test [2] (setting [6]) was 5410 and 8710; in test [2] (setting [7]) it was 5900 and 10100. Moreover, the z-score in test [3] was 2.66 (active).
As for `Cc1cc(C)cc(C(=O)N(C)[C@H](Cc2ccc(-c3ccccc3)cc2)C(=O)N[C@@H](Cc2c[nH]c3ccccc23)C(=O)O)c1`, the remaining activity in test [1] is 125% (inactive). Further, the fold change in test [2] (setting [4]) is 0.884 (inactive); in test [2] (setting [5]) it was 0.967. For the same compound, the cell count turned out to be 8970 in test [2] (setting [6]) and 10100 in test [2] (setting [7]). Further, the z-score in test [3] was 7.92 (active).
For the compound `CSc1ccc([C@H]2CN3CCC[C@H]3c3ccccc32)cc1`, in test [1], the remaining activity is 123% (inactive). In addition, the fold change is 0.927 (inactive) in test [2] (setting [4]) and 1.33 in test [2] (setting [5]). Moreover, the cell count in test [2] (setting [6]) was determined as 7680; in test [2] (setting [7]), 8280. For the same compound, in test [3], the z-score was -0.51 (inactive).
Regarding `CC[C@]1(O)C[C@H]2CN(CCc3c([nH]c4ccccc34)[C@@](C(=O)OC)(c3cc4c(cc3OC)N(C)[C@H]3[C@@](O)(C(=O)OC)[C@H](OC(C)=O)[C@]5(CC)C=CCN6CC[C@]43[C@@H]65)C2)C1`, the remaining activity in test [1] was 123% (inactive). Moreover, the fold change in test [2] (setting [4]) is 1.06 (inactive); in test [2] (setting [5]), 0.382. The cell count came out at 1570 in test [2] (setting [6]) and 1480 in test [2] (setting [7]). Moreover, the z-score in test [3] is -0.65 (inactive).
As to `CCCCCCCCC(=O)NCc1cc(OC)c(O)cc1I`, in test [1], the remaining activity is 120% (inactive). The figures for the fold change in test [2] (setting [4]) and in test [2] (setting [5]) were 0.949 (inactive) and 0.652, respectively. Further, the cell count in test [2] (setting [6]) came out at 8140; in test [2] (setting [7]), 8580. For the same compound, the z-score in test [3] was -0.615 (inactive).
For the compound `Cn1cc(/C=C2/C(=O)Nc3cccnc32)c2ccccc21`, in test [1], the remaining activity was 89.8% (inactive). Besides, the results for the fold change in test [2] (setting [4]) and in test [2] (setting [5]) were 0.833 (inactive) and 1.45, respectively. Further, the cell count in test [2] (setting [6]) amounted to 2650; in test [2] (setting [7]), 3180. Moreover, the z-score in test [3] was -0.435 (inactive).
For the compound `COc1ccc(CC(=O)NC(/N=C(\NC#N)Nc2cccc3ncccc23)C(C)(C)C)cc1OC` (centres undefined), the remaining activity in test [1] is 122% (inactive). Moreover, the fold change is 0.95 (inactive) in test [2] (setting [4]) and 1.31 in test [2] (setting [5]). Also, the results for the cell count in test [2] (setting [6]) and in test [2] (setting [7]) were 9530 and 10000, respectively. In addition, the z-score in test [3] was 0.08 (inactive).
`COc1ccc(NC(=O)c2ccc(-c3ccc(-c4noc(C)n4)cc3C)cc2)cc1OCCN(C)C`: the remaining activity in test [1] is 128% (inactive). The figures for the fold change in test [2] (setting [4]) and in test [2] (setting [5]) were 1.2 (inactive) and 1.18, respectively. Also, the figures for the cell count in test [2] (setting [6]) and in test [2] (setting [7]) were 1160 and 962, respectively. Further, the z-score in test [3] is -0.765 (inactive).
As for `N[C@@H](Cn1ccc(=O)n(Cc2ccccc2C(=O)O)c1=O)C(=O)O`, the remaining activity in test [1] was 102% (inactive). The fold change in test [2] (setting [4]) is 0.972 (inactive); in test [2] (setting [5]), 1.26. For the same compound, the values for the cell count in test [2] (setting [6]) and in test [2] (setting [7]) were 8660 and 8900, respectively. For the same compound, in test [3], the z-score is 0.025 (inactive).
As to `NC(=O)N1c2ccccc2CC(O)c2ccccc21` (centres undefined), the remaining activity in test [1] is 111% (inactive). The fold change was 0.942 (inactive) in test [2] (setting [4]) and 0.846 in test [2] (setting [5]). In addition, the cell count turned out to be 8870 in test [2] (setting [6]) and 9420 in test [2] (setting [7]). Moreover, the z-score in test [3] is -0.055 (inactive).
`CC(=O)N1CCN(C)CC1`: the remaining activity in test [1] was 118% (inactive). Moreover, the fold change in test [2] (setting [4]) was 0.971 (inactive); in test [2] (setting [5]), 0.837. Also, the cell count amounted to 8470 in test [2] (setting [6]) and 8720 in test [2] (setting [7]). In addition, the z-score in test [3] is 0.29 (inactive).
In the case of `CCOC(=O)NC[C@H](Cc1ccc(OCCc2nc(-c3ccccc3)oc2C)cc1)N/C(C)=C\C(=O)c1ccc(C(F)(F)F)cc1`, in test [1], the remaining activity was 105% (inactive). In addition, the fold change in test [2] (setting [4]) was 1.05 (inactive); in test [2] (setting [5]), 1.05. In addition, the values for the cell count in test [2] (setting [6]) and in test [2] (setting [7]) were 5130 and 4910, respectively. The z-score in test [3] was -0.305 (inactive).
As to `CN(CCc1ccc(Cl)c(Cl)c1)CC(O)COc1ccc(NS(C)(=O)=O)cc1` (centres undefined), the remaining activity in test [1] is 107% (inactive). Also, the fold change was 0.951 (inactive) and 0.956 (inactive) in test [2] (setting [4]); 1.56 and 0.961 in test [2] (setting [5]). Besides, the cell count in test [2] (setting [6]) was 4180 and 6530; in test [2] (setting [7]), 4390 and 6830. In test [3], the z-score was 0.67 (inactive).
For the compound `CO[C@]12C[C@@H](COC(=O)c3cncc(Br)c3)CN(C)[C@@H]1CC1=CN(C)C3C=CC=C2C13` (some centres undefined), in test [1], the remaining activity was 107% (inactive). The results for the fold change in test [2] (setting [4]) and in test [2] (setting [5]) were 0.94 (inactive) and 0.794, respectively. Besides, the cell count was determined as 7700 in test [2] (setting [6]) and 8200 in test [2] (setting [7]). Further, the z-score in test [3] was 0.455 (inactive).
On to `OCCNCCCOc1cccc(Cl)c1Cl`, for which, in test [1], the remaining activity was 98.9% (inactive). Besides, the fold change in test [2] (setting [4]) is 0.929 (inactive) and 0.971 (inactive); in test [2] (setting [5]), 0.846 and 1.42. Further, the cell count in test [2] (setting [6]) was 5820 and 3550; in test [2] (setting [7]), 6260 and 3660. Moreover, in test [3], the z-score is -0.65 (inactive).
